This passage reports growth results from PubChem BioAssay (NCI).

Each structure is given as a SMILES string. About 83,000 compounds went through this panel and 20% of them were active in at least one assay; those are over-represented in the sample as a whole.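 Percent growth is the endpoint: 0 to 100 indicates growth inhibition (40 means 60% inhibition), 0 means no net growth, and negative values indicate cell death.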 Values without a mark were called inactive. Calls of active or inactive are those of the source. Rule for the calls: active = growth percent below 10; inactive = the rest.

Some test systems named below: SK-MEL-2 melanoma; EKVX NSCLC; SN12C renal; UO-31 renal; TK-10 renal; ACHN renal; CAKI-1 renal; A498 renal; CCRF-CEM leukemia; MOLT-4 leukemia; SR leukemia; RPMI-8226 leukemia; OVCAR-8 ovarian; OVCAR-5 ovarian; OVCAR-4 ovarian; SK-OV-3 ovarian; IGROV1 ovarian; HS 578T breast; NCI/ADR-RES ovarian; OVCAR-3 ovarian.
Common to all, as to experiment: NCI-60 one-dose screen, 48 h (100 = growth as untreated, 0 = no growth, -100 = all killed)
Common to all, as to conditions: 10 µM unless noted

`CS(=O)CCCCCN=C=S` (configuration not stated): the growth in the experiment with SK-MEL-2 melanoma was 6.73% (active); with EKVX NSCLC, 12.8%; with SN12C renal, -17% (active); in the experiment on UO-31 renal it was 1.81% (active); with TK-10 renal it was -27.7% (active); in the experiment on ACHN renal, -45.5% (active). The growth with CAKI-1 renal is -15.3% (active); with A498 renal, -25.9% (active); in the experiment with CCRF-CEM leukemia, -7.32% (active); with MOLT-4 leukemia it was -13% (active); in the experiment on SR leukemia it was -13.9% (active); with RPMI-8226 leukemia it was 5.22% (active). Besides, the growth was -8.89% (active) with OVCAR-8 ovarian; 11.6% with OVCAR-5 ovarian; 21.4% with OVCAR-4 ovarian; 8.97% (active) in the experiment on SK-OV-3 ovarian; 7.98% (active) in the experiment on IGROV1 ovarian; 11.6% in the experiment on HS 578T breast. Further, the growth in the experiment on NCI/ADR-RES ovarian was 1.36% (active).
For `CCC(=O)Oc1ccc(/C(=C(\C)c2ccccc2)c2ccc(OCCN(CC)CC)cc2)cc1`, the growth in the experiment with SK-MEL-2 melanoma is 108%; in the experiment with EKVX NSCLC, 103%; in the experiment with SN12C renal, 84.5%; with UO-31 renal, 63.3%; in the experiment with TK-10 renal it was 87.4%; in the experiment with ACHN renal, 94.8%. The growth with CAKI-1 renal was 100%; with A498 renal, 99.9%; with CCRF-CEM leukemia, 77.8%; with MOLT-4 leukemia, 66.4%; in the experiment with SR leukemia, 43.9%; in the experiment with RPMI-8226 leukemia, 68.2%. Further, the growth is 87.9% in the experiment on OVCAR-8 ovarian; 87.5% in the experiment on OVCAR-4 ovarian; 91.4% in the experiment on SK-OV-3 ovarian; 92.7% with IGROV1 ovarian; 97.8% in the experiment with OVCAR-3 ovarian; 51.9% in the experiment on HS 578T breast. Moreover, in the experiment with NCI/ADR-RES ovarian, the growth is 93%.
As to `Cn1c2c(Cl)c(Cl)ccc2c2ccn3c(=O)c4ccccc4nc3c21`, the growth was 107% with SK-MEL-2 melanoma; 80.8% in the experiment on EKVX NSCLC; 104% in the experiment with SN12C renal; 70.1% with UO-31 renal; 162% in the experiment on TK-10 renal; 93% with ACHN renal. The growth in the experiment on CAKI-1 renal is 89.1%; in the experiment on A498 renal it was 120%; with CCRF-CEM leukemia it was 80.8%; in the experiment on MOLT-4 leukemia, 94.7%; with SR leukemia it was 75.9%; in the experiment with OVCAR-8 ovarian, 95.5%. Further, the growth was 96.8% in the experiment with OVCAR-5 ovarian; 92.1% in the experiment with OVCAR-4 ovarian; 88.9% in the experiment on SK-OV-3 ovarian; 54.4% in the experiment on IGROV1 ovarian; 113% with OVCAR-3 ovarian; 103% in the experiment on HS 578T breast. Further, the growth with NCI/ADR-RES ovarian was 99.4%.
For `CC(=O)Oc1ccc(Nc2c3ccccc3nc3ccccc23)cc1`, the growth is -30.7% (active) in the experiment with SK-MEL-2 melanoma; 24% in the experiment with EKVX NSCLC; 5.67% (active) in the experiment with SN12C renal; -16.4% (active) with UO-31 renal; 3.64% (active) in the experiment with TK-10 renal; -31.7% (active) in the experiment with ACHN renal. For the same compound, the growth in the experiment with CAKI-1 renal was -32% (active); in the experiment on A498 renal it was -37.2% (active); in the experiment with CCRF-CEM leukemia it was -8.66% (active); in the experiment with MOLT-4 leukemia, 1.46% (active); with RPMI-8226 leukemia, -16.2% (active); in the experiment with OVCAR-8 ovarian, -58.9% (active). In addition, the growth is 18% in the experiment with OVCAR-5 ovarian; 13.8% with OVCAR-4 ovarian; 3.92% (active) in the experiment with SK-OV-3 ovarian; -11.8% (active) in the experiment with IGROV1 ovarian; 9.24% (active) in the experiment with OVCAR-3 ovarian; 25.1% with HS 578T breast. Also, in the experiment on NCI/ADR-RES ovarian, the growth was 23.8%.
`COc1cc(NC(N)=NCC(C)(C)COc2ccc(C(F)(F)F)cc2)cnc1C#N`: the growth is 77.3% in the experiment on SK-MEL-2 melanoma; 70.5% in the experiment on EKVX NSCLC; 66.8% with SN12C renal; 29.8% with UO-31 renal; 62.5% with TK-10 renal; 62.9% with ACHN renal. Moreover, the growth is 62.8% with CAKI-1 renal; 45.9% in the experiment with A498 renal; 56% in the experiment on CCRF-CEM leukemia; 15.6% with MOLT-4 leukemia; 49.8% in the experiment with SR leukemia; 81.8% in the experiment on OVCAR-8 ovarian. In addition, the growth in the experiment on OVCAR-5 ovarian is 65%; in the experiment on OVCAR-4 ovarian it was 65.8%; in the experiment with SK-OV-3 ovarian, 66.4%; in the experiment with IGROV1 ovarian, 43.9%; with OVCAR-3 ovarian it was 67.5%; in the experiment with HS 578T breast it was 31.6%. For the same compound, in the experiment with NCI/ADR-RES ovarian, the growth was 70.2%.
Take `Cc1cc(Cl)ccc1Nc1nc(C(F)(F)F)ccc1C(=O)N/N=C/c1ccc(F)cc1`: the growth in the experiment with SK-MEL-2 melanoma was -5.51% (active); with EKVX NSCLC it was 16.7%; with SN12C renal it was 8.7% (active); in the experiment on UO-31 renal, 2.45% (active); in the experiment with TK-10 renal, 0.832% (active); with ACHN renal it was 7.12% (active). The growth was 9.97% (active) with CAKI-1 renal; 8.05% (active) in the experiment on A498 renal; 4.12% (active) in the experiment with CCRF-CEM leukemia; -6.74% (active) with MOLT-4 leukemia; -30.8% (active) with SR leukemia; 23.1% in the experiment with OVCAR-8 ovarian. Also, the growth was 18.6% in the experiment with OVCAR-5 ovarian; 5.75% (active) in the experiment with OVCAR-4 ovarian; 21.3% in the experiment on SK-OV-3 ovarian; 8.97% (active) with IGROV1 ovarian; 9.84% (active) in the experiment on OVCAR-3 ovarian; 4.52% (active) with HS 578T breast. The growth with NCI/ADR-RES ovarian is 10.5%.
Take `C(=N\Nc1nnn(Cc2ccccc2)n1)/c1ccccc1`: the growth was 34% in the experiment on SK-MEL-2 melanoma; 57.6% with EKVX NSCLC; 67.5% with SN12C renal; 61.2% in the experiment on UO-31 renal; 76.6% with TK-10 renal; 67.2% with ACHN renal. For the same compound, the growth in the experiment on CAKI-1 renal is 95.2%; in the experiment on A498 renal, 38.2%; in the experiment on CCRF-CEM leukemia, 35%; in the experiment on MOLT-4 leukemia, 38.2%; in the experiment on SR leukemia, 17.2%; in the experiment on RPMI-8226 leukemia it was 31.2%. For the same compound, the growth in the experiment on OVCAR-5 ovarian was 93.1%; in the experiment on OVCAR-4 ovarian, 79.4%; in the experiment with SK-OV-3 ovarian, 35.9%; with IGROV1 ovarian, 50.4%; with OVCAR-3 ovarian, -38.1% (active); with HS 578T breast, 36.5%. Also, the growth with NCI/ADR-RES ovarian was -0.167% (active).
Regarding `Cc1ccc2c(c1)C(=O)c1c-2c(OCCCN(C)C)nc2ccccc12`, the growth in the experiment on SK-MEL-2 melanoma is 44.7%; in the experiment on EKVX NSCLC it was 28.4%; in the experiment with SN12C renal it was 19.4%; in the experiment on UO-31 renal it was 3.12% (active); in the experiment with TK-10 renal, 37.2%; in the experiment on ACHN renal, -6.51% (active). For the same compound, the growth in the experiment on CAKI-1 renal was 24.2%; with A498 renal, 33.3%; in the experiment on CCRF-CEM leukemia, 19.3%; in the experiment with MOLT-4 leukemia, -10.5% (active); in the experiment with SR leukemia, -27.5% (active); in the experiment with RPMI-8226 leukemia, -16.3% (active). For the same compound, the growth in the experiment on OVCAR-5 ovarian was 51.6%; in the experiment with OVCAR-4 ovarian it was 27.3%; in the experiment with SK-OV-3 ovarian, 60.3%; in the experiment on IGROV1 ovarian it was 3.1% (active); in the experiment with OVCAR-3 ovarian it was 55%; in the experiment on HS 578T breast, 35.3%. Also, the growth in the experiment with NCI/ADR-RES ovarian is 25.1%.
